Here are results for 13 compounds from PubChem BioAssay (NCI).

The panel holds about 83,000 compounds, 20% with a hit somewhere; the sample as a whole holds those more often.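 Treatment: one concentration, 48 hours, 96-well format. Scoring: percent growth, with anything below 10 considered active.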 Values without a mark were called inactive. Activity calls are given as the source filed them. *1 amine or outer side, *2 acyl side, *3 side chain or, on linkers, in order; H or OH if unused. Where a SMILES comes first, the peptide text is derived from it. [ ]: non-standard residue; d: D form. The star is where a group is joined. X5 = CCC(=O)CC1CC(C)CC(C(=O)[*:2])N1[*:1]; X4 = CCCCCCCCC(C)C(=O)*; Aib = CC(C)(N)C(=O)O; X6 = CC(CN(C)CCO)N*

Some test systems named below: NCI-H23 lung; NCI-H226 lung; NCI-H322M lung; HOP-62 NSCLC; NCI-H460 lung; NCI-H522 lung; A549/ATCC NSCLC; 786-0 renal; COLO 205 colon.
Assay in all cases: NCI-60 one-dose screen, 48 h (100 = growth as untreated, 0 = no growth, -100 = all killed)
What all share (details): 10 µM unless noted

For `Cc1cc(C)c([I+]c2c(C)cc(C)cc2C)c(C)c1`, the growth in the test on NCI-H23 lung was -29.1% (active); in the test with NCI-H226 lung, -1.55% (active); in the test with NCI-H322M lung it was 46.5%; in the test on HOP-62 NSCLC, -78.3% (active); with NCI-H460 lung, 1.11% (active); in the test on NCI-H522 lung, -66.8% (active). The figures for the growth with A549/ATCC NSCLC, in the test on 786-0 renal and in the test on COLO 205 colon were 6.93% (active), -89.6% (active) and -94.4% (active), respectively.
Consider `c1csc(-c2[nH]nc3c2CCc2ccccc2-3)c1`, for which the growth with NCI-H23 lung is 95.8%; with NCI-H226 lung, 80.9%; in the test on NCI-H322M lung, 55.4%; in the test on HOP-62 NSCLC it was 91.1%; in the test with NCI-H460 lung, 55%; in the test with NCI-H522 lung, 101%. Further, the growth with 786-0 renal was 103%; with COLO 205 colon, -11.2% (active).
Consider `O=C1C=CC(=O)c2c(O)c(CO)c(CO)c(O)c21`, for which the growth with NCI-H23 lung is 89.2%; with NCI-H226 lung, 110%; in the test on NCI-H322M lung, 119%; in the test with HOP-62 NSCLC it was 109%; in the test with NCI-H460 lung it was 102%; with NCI-H522 lung, 56.6%. For the same compound, the growth in the test with A549/ATCC NSCLC was 99.5%; in the test on 786-0 renal, 93.7%; with COLO 205 colon it was 12%.
`COC(=O)c1nc(=S)[nH]c(C(=O)OC)c1C(=O)c1ccc(Cl)c(Cl)c1`: the growth in the test on NCI-H23 lung was 103%; in the test on NCI-H226 lung, 102%; with NCI-H322M lung, 107%; in the test with HOP-62 NSCLC, 115%; in the test on NCI-H460 lung, 111%; in the test with NCI-H522 lung, 101%. The results for the growth in the test with A549/ATCC NSCLC, in the test on 786-0 renal and in the test with COLO 205 colon were 105%, 107% and 120%, respectively.
On to `C[n+]1ccccc1C[n+]1ccccc1`, for which the growth in the test with NCI-H23 lung is 106%; in the test with NCI-H226 lung, 108%; in the test with NCI-H322M lung, 128%; in the test with HOP-62 NSCLC it was 100%; with NCI-H460 lung, 115%; with NCI-H522 lung, 111%. Further, the growth in the test with 786-0 renal is 108%; in the test on COLO 205 colon, 114%.
In the case of `CCC1CCCCN1C(=S)N/N=C(\C)c1ccccn1` (configuration not stated), the growth is 20.8% with NCI-H23 lung; 7.86% (active) in the test with NCI-H226 lung; 8.13% (active) in the test with NCI-H322M lung; 10.2% in the test with HOP-62 NSCLC; -38.7% (active) in the test with NCI-H460 lung; -18.6% (active) in the test with NCI-H522 lung. The growth with A549/ATCC NSCLC was 2.7% (active); with 786-0 renal it was 11.3%; in the test on COLO 205 colon, -37.5% (active).
With `O=C1C=CC(=O)N1c1ccccc1`, the growth in the test with NCI-H23 lung is 98.2%; in the test on NCI-H226 lung, 87.7%; in the test on NCI-H322M lung, 110%; with HOP-62 NSCLC it was 92%; with NCI-H460 lung it was 110%; in the test on NCI-H522 lung, -51.8% (active). For the same compound, the growth in the test on 786-0 renal is 94.5%.
With `O=C1C=CC(=O)N1C1CCCCCCCCCCC1`, the growth was 89.9% with NCI-H23 lung; 82.9% with NCI-H226 lung; 95.3% with NCI-H322M lung; 101% with HOP-62 NSCLC; 106% in the test on NCI-H460 lung; 7.03% (active) with NCI-H522 lung. In addition, the growth in the test on A549/ATCC NSCLC was 91.6%; with 786-0 renal, 94.6%; in the test on COLO 205 colon, 52.4%.
Regarding `Clc1ccc(-n2ncc3c(NCCCN4CCOCC4)ncnc32)cc1`, the growth is 87.6% in the test with NCI-H23 lung; 91.8% in the test with NCI-H226 lung; 89.8% in the test with NCI-H322M lung; 87.7% with HOP-62 NSCLC; 102% in the test on NCI-H460 lung; 94.7% with NCI-H522 lung. The growth is 107% in the test with 786-0 renal and 87.4% in the test on COLO 205 colon.
In the case of `Oc1ccc(Cl)cc1Cc1cc(Cl)ccc1O`, the growth is -12.5% (active) in the test on NCI-H23 lung; 96.7% with NCI-H226 lung; 79.6% in the test on NCI-H322M lung; 70.6% with HOP-62 NSCLC; 11.5% in the test with NCI-H460 lung; 5.48% (active) in the test with NCI-H522 lung. Also, the growth in the test with A549/ATCC NSCLC was 61%; in the test with 786-0 renal, 75.5%; in the test on COLO 205 colon, 110%.
For `CCSc1nc2ccccc2o1`, the growth was 107% in the test on NCI-H23 lung; 106% with NCI-H226 lung; 120% in the test on NCI-H322M lung; 99.4% with HOP-62 NSCLC; 103% with NCI-H460 lung; 94.3% with NCI-H522 lung. Also, the growth is 96.1% in the test on A549/ATCC NSCLC, 106% with 786-0 renal and 113% with COLO 205 colon.
Consider `C/C(=N/NC(N)=S)c1ccc(C)cc1`, for which the growth with NCI-H23 lung was 95.4%; in the test on NCI-H226 lung, 83.5%; in the test on NCI-H322M lung, 106%; in the test on HOP-62 NSCLC, 87.8%; in the test on NCI-H460 lung, 100%; in the test with NCI-H522 lung, 94.5%. For the same compound, the growth with A549/ATCC NSCLC was 87.6%; in the test on 786-0 renal, 101%; in the test on COLO 205 colon, 99.1%.
On to `CCCCCCCCC(C)C(=O)N1CCCC1C(=O)N1C(CC(=O)CC)CC(C)CC1C(=O)NC(C)C(=O)NC(C)(C)C(=O)NC(C)(C)C(=O)NC(C(=O)NC(C)C(=O)NC(C)(C)C(=O)NC(C)(C)C(=O)NC(C)CN(C)CCO)C(C)CC` (configuration not stated) (X4-P[X5]A[Aib][Aib]IA[Aib][Aib]-X6; configuration not given here), for which the growth was 195% in the test on NCI-H23 lung; -50.7% (active) in the test on NCI-H226 lung; 21.2% in the test on NCI-H322M lung; -81.5% (active) in the test on HOP-62 NSCLC; -83.7% (active) in the test with NCI-H460 lung; -62.9% (active) with NCI-H522 lung. For the same compound, the growth with A549/ATCC NSCLC was -62% (active); in the test with 786-0 renal, -53.7% (active); in the test with COLO 205 colon it was -75.9% (active).
